Screening results from PubChem BioAssay.
VP16 counter: counter-screen for ROR gamma inhibitors: Gal4-VP16 reporter | Drosophila S2 Gal4-VP16 UAS-luciferase, luminescence, 20 h | Potency, µM (titrated, usually from 53.6 µM), actives largely listed as inhibitors | hit rate 3.5% among 310,000;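 further: Gal4-VP16 expression switched on by copper sulfate through the metallothionein promoter; nearly all actives have a fitted effect of over 50% in size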
SW480 rerep: induces DNA re-replication in SW480 colon adenocarcinoma cells; SW480 DNA re-replication, Hoechst DNA content imaging, 48 h; Potency, µM (series often up to 46.1 µM), most hits filed as activators; hit rate 1.8% among 340,000; AID 624297; further: nearly all actives have a fitted effect of over 55% in size
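Treated cells incubate 48 hr (37 C, 5% CO2), are stained 40 min with Hoechst, and nuclear fluorescence is enumerated; a rise in nuclei with high DNA signal marks re-replication.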
IL1B secr inh: blocks inflammasome-driven IL-1 beta release. THP-1 LPS/ATP IL-1B secretion, AlphaLISA, 16 h; stronger effect = lower value. activity change, % at 57.5 µM. hit rate 4.7% among 360,000. AID 743279; in the data active means activity change below about -50%; inconclusive means mostly about -30% to -49%
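Secreted IL-1B measured by AlphaLISA bead assay after 16 h compound exposure of THP-1 cells; compounds (final up to 57.5 uM) added 1 h before LPS (250 ng/mL) and ATP (1.25 mM) stimulation; lower signal means less secretion.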
RORgamma inh: inhibitors of mouse ROR gamma transcriptional activity | Drosophila S2 Gal4-RORgamma UAS-luciferase reporter, 20 h | Potency, µM (titrated, usually from 53.6 µM), most hits filed as inhibitors | AID 2551 | hit rate 5.4% among 310,000 | P51450; further: nearly all actives have a fitted effect of over 60% in size
Target sequence (P51450 whole entry, looked up, the tested form may be a part): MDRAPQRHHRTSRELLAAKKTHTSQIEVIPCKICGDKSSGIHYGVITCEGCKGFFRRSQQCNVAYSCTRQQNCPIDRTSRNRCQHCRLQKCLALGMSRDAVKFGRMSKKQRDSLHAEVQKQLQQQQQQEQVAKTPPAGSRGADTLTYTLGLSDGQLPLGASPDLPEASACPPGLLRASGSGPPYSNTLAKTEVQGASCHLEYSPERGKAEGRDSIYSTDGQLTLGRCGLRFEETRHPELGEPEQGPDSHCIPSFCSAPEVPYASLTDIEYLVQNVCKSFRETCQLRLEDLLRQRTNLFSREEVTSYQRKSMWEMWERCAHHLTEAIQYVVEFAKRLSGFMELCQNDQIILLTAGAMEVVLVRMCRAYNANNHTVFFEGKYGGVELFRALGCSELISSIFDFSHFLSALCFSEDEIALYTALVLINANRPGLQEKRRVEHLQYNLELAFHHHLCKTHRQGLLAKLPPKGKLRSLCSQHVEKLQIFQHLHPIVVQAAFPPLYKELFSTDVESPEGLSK
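Drosophila Schneider cells stably carrying a metallothionein-driven Gal4 DBD–ROR gamma fusion and a UAS-Photinus luciferase reporter were exposed to compound for 1 hr, then induced with copper sulfate (700 uM final) for 20 hr at ambient temperature before luminescence reading.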
MCF10A rerep: induces DNA re-replication in MCF 10a normal breast cells; MCF 10A DNA re-replication, Hoechst nuclear intensity, 48 h; Potency, µM (doses to about 46.1 µM), most hits filed as activators; AID 624296; hit rate 2.9% among 350,000; further: nearly all actives have a fitted effect of over 50% in size
Hits are given with their value; – = inactive; ? = inconclusive; · = no result shown; [ ] = dose if it differs, or a comment. An excerpt weighted towards active compounds, which were near 11% of everything screened. Unless noted, the call rests on the fitted dose curve; in most records, active means well fitted curve in the direction sought with a large enough effect; inconclusive means small, poorly fitted or top-dose-only effect, or another doubt; inactive means no such curve, though single readings can be large; an effect the other way counts as inactive or inconclusive.

SMILES	VP16 counter	SW480 rerep	IL1B secr inh	RORgamma inh	MCF10A rerep
Cc1ccc(C)c(S(=O)(=O)N2CCN(C(=O)CCC(=O)NCc3ccc(Cl)cc3Cl)CC2)c1	·	–	?	·	20.6µM
CCCN1CC=C2C(C#N)=C(N)C(C#N)(C#N)C(c3cccc(OC)c3OC)C2C1 (centres undefined)	–	–	–	–	–
CC(=O)C1=C(C)NC(SCC(N)=O)=C(C#N)C1c1ccco1 (centres undefined)	–	–	–	?	–
COc1ccc(/C(N)=N/OC(=O)c2cccc([N+](=O)[O-])c2C)cc1	–[10 µM]	–	–	–	–
C/C(=N\Nc1cc(N2CCOCC2)ncn1)c1ccc(O)cc1	–	?	-95.1	–	?
CC(C)NC(=S)NC(c1ccccc1)(c1ccccc1)c1ccccc1	3.16µM	–	–	?	–
O=C1Nc2ccccc2/C1=C/c1ccc([N+](=O)[O-])cc1	?	–	–	–	–
Cc1ccc(C)c(CN2CCC(CNC(=O)Nc3ccc(F)c(Cl)c3)CC2)c1	–	18µM	-92	–	26µM
Cc1ccc(CN2CCc3c(OCc4ccc(F)cc4)cccc3C2=O)cc1	?	–	-62.2	?	–
O=C(/C=N/O)NCc1cccnc1	–	13µM	–	–	14.6µM
Cc1cc(C)cc(NC(=S)Nc2cccc3ccccc23)c1	–	–	–	–	–
COc1ccc(C2=Nn3c(nnc3-c3ccccc3Cl)SC2)cc1OCC1CC1	·	16µM	·	·	?
CCC(C(=O)NC1CCCCC1)n1c2ccccc2c2nc(=O)cc(C)n21 (centres undefined)	–	–	–	–	–
CCOC(=O)C1=CCC(c2ccc(C)cc2)N(S(=O)(=O)c2ccc(C)cc2)C1 (centres undefined)	·	·	–	·	·
CCOc1ccc(CSC(=N)N)cc1Cl	–	?	-52	–	18µM
COc1ccccc1C(=O)C(=O)c1ccccc1OC	·	–	–	·	–
CCOc1ccc2c(c1)-c1c(ssc1=S)C(C)(C)N2	–	–	–	–	–
Cc1cccc(C2CC3(CC(C)(C)NC(=S)N3)Oc3cc(O)ccc32)c1 (centres undefined)	–	–	-73.3	10µM	–
CC(C)NC(=O)N1CC2(CCN(S(=O)(=O)c3ccccc3)CC2)C1	–	·	·	–	·
Cc1ccc2c(c1)/C(=C/c1ccc(F)cc1)C(=O)N2	–	–	-74.6	–	?
Cn1c(COc2ccc(Br)cc2)nnc1SC1CCc2ccccc2C1=O (centres undefined)	?	·	–	22.4µM	?
COc1ccc(-c2cc3nc(C)cc(NCCO)n3n2)cc1	–	–	–	–	–
CCOc1ccc(CCN2C(=O)C(=O)N([C@@H](CC(C)C)CN3CCC[C@H]3CN3C(=O)C(=O)NC[C@@H]3CC(C)C)C[C@@H]2Cc2ccccc2)cc1	·	·	-92.3	·	·
CC(=O)Nc1ccc(OCCCN2CCC(C(O)(c3ccccc3)c3ccccc3)CC2)cc1	·	·	–	·	·
CCOc1ccc(NC(=O)CN(C)C(=O)c2c(C)nn(Cc3ccccc3Cl)c2C)cc1OCC	·	–	–	·	–
SMILES	VP16 counter	SW480 rerep	IL1B secr inh	RORgamma inh	MCF10A rerep
CCN(CC)CCn1c(NCc2ccc(C)o2)nc2ccccc21	–	–	–	0.5µM	–
O=C(Nc1ccccc1)C1=C(c2ccccc2)S(=O)(=O)CCS1(=O)=O	2.24µM	1.3µM	-95.5	0.891µM	?
O=C(CCN1C(=O)/C(=C/c2cccs2)SC1=S)Nc1ccc(C(=O)O)cc1	–	–	–	–	–
COc1ccc(-n2ncc3c(N4CCCCC4)ncnc32)cc1	2µM	–	–	5µM	–
Fc1cccc(NC(=S)N2CCn3cccc3C2c2cccnc2)c1 (centres undefined)	–	–	–	–	–
COc1cc(OC)c(/C=N/NC(N)=S)cc1Br	?	–	–	8.9µM	–
CCN(CC)C(=O)[C@H]1C[C@H](CC(=O)NCCc2ccccn2)C(=O)N2CCc3c([nH]c4ccc(Cl)cc34)[C@]12C	·	–	–	·	–
O=C(COc1ccc(Cl)cc1Cl)NNC(=S)NCc1ccco1	?	–	–	3.2µM	?
COc1ccc(CCN=C(NS(=O)(=O)c2ccc(Cl)cc2)c2ccccc2)cc1	–	–	-66	–	?
O=S1(=O)c2cccc3cccc(c23)N1CCCN1CCN(c2ccc(F)cc2)CC1	–	–	·	–	?
Cc1ccc(C(=O)Nc2c3c(nn2C(C)(C)C)CS(=O)(=O)C3)cc1[N+](=O)[O-]	–	–	–	–	–
Cc1ccc(-n2cc(CN3CCNC(=O)CC3)c(-c3cccc(C)c3)n2)cc1	–	–	-100	–	–
CCCCNc1c2c3c(cccc3n(C)c1=O)C(=O)c1ccccc1-2	–	5.8µM	–	?	?
COC(=O)C1=C(C)N(C)C(C)=C(C(=O)OC)C1c1ccc(Cl)cc1	–	–	–	–	–
COc1cccc(CNc2nc3cc(-c4cnn(Cc5ccccc5)c4)sc3c(=O)n2C)c1	·	·	–	·	·
Cc1ccc(CC(=O)Nc2nc3ccccc3[nH]2)cc1C	–	–[9.22 µM]	–	3.16µM	–
Fc1cccc(NC(=S)NCCCN2CCOCC2)c1	–	–	–	–	–
CN1CCN(CCCNC(=O)CCC(=O)N2CCOc3ccccc32)CC1	–	–	–	–	–
O=C(NCCO)C(=O)Nc1cc2c3c(c1)CC(=O)N3CCC2	–	–	–	–	–
Cc1ccc(OCC(=O)N/N=C\c2cn(Cc3ccccc3)c3ccccc23)cc1C	?	–	–	11.2µM	–
O=C(NC(=S)NNC(=O)c1ccccc1[N+](=O)[O-])c1ccccc1	3.2µM	–	–	4.5µM	–
CSc1nnc(-c2sc3cc(C(F)(F)F)cnc3c2-c2ccccc2)n1C	–	–	–	–	4.61µM
O=C(Nc1ncccc1O)c1ccc(Oc2ccccc2)cc1	14.1µM	–	–	?	–
COc1cccc(-c2ccc3ncnc(NCCN4CCOCC4)c3c2)c1	–	·	·	?	·
CC1(C(=O)NS(=O)(=O)C2CC2)CCCN(C(=O)C2(c3ccc(Cl)cc3)CCCC2)C1 (centres undefined)	·	·	–	·	·
SMILES	VP16 counter	SW480 rerep	IL1B secr inh	RORgamma inh	MCF10A rerep
COCCNc1nc(-c2ccccc2OC)nc2ccccc12	–	·	·	–	·
CCOCCC(=O)Nc1ccc2c(c1)c(=O)n(C)n2C/C=C/c1ccccc1	·	·	–	·	·
O=C(Nc1ccc(CN2CCOCC2)cc1)c1ccc(-c2cccc(Cl)c2)o1	–	–	-60	–	?
COc1cccc(/C=N/Nc2nnc(C)n2N)c1O	3.2µM	?	–	2.2µM	–
O=S(=O)(c1ccccc1S(=O)(=O)N1CCCCC1)N1CCCCC1	–	–	–	–	–
Cc1c(NC(=O)C(C)OC(=O)c2ccc(NC(=O)CC#N)cc2)c(=O)n(-c2ccccc2)n1C (centres undefined)	·	–	–	·	–
CO[C@@H]1COC(=O)C/C=C\[C@@H](C)COC(=O)[C@H](COCc2ccccc2)NC(=O)C/C=C\[C@H]1C	–[10 µM]	·	·	–[10 µM]	·
